Laboratory results taken from PubChem BioAssay (EPA / NIEHS).
Records with an inconclusive call do not appear. The source made the active and inactive calls. The calls were made as follows: active = hit-call score of the fitted dose curve at least 0.9, where 1 is the maximum; inconclusive = response in the unintended direction; inactive = score below 0.9.

Test: Tanguay_ZF_120hpf_OTIC_legacy: (Legacy) Oregon State University Tanguay Lab 120 Hour Post-fertilization zebrafish Assay for Otic Vesicle Malformation (AID 2283639)
Summary of the method: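 Otic vesicle malformation is read as a yes/no morphology call at 120 hpf. Exposure is static at 28C with 0.64% (vol/vol) DMSO; embryos that die are excluded from non-mortality endpoints.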

| SMILES | outcome |
| --- | --- |
| CCCCCCCCCCCCCCC | inactive |
| Cc1[nH]nc2c1N=C(c1ccccc1Cl)c1cc([N+](=O)[O-])ccc1N2 | inactive |
| CCCCCCCCCCCCOS(=O)(=O)O | inactive |
| CN(C)CCOC(c1ccccc1)c1ccccc1 | inactive |
| CS(=O)(=O)c1ccc([C@@H](CC2CCCC2)C(=O)Nc2cnccn2)cc1Cl | inactive |
| O=C1NS(=O)(=O)c2ccccc21 | inactive |
| CCC(C)c1ccccc1O (centres undefined) | inactive |
| CCCCC(CC)C(=O)O (centres undefined) | inactive |
| OCC(CO)(CBr)CBr | inactive |
| N=C(N)c1ccc(OCCCCCOc2ccc(C(=N)N)cc2)cc1 | inactive |
| CC(=O)Nc1ccc(O)cc1 | inactive |

Test: Tanguay_ZF_120hpf_PE_legacy: (Legacy) Oregon State University Tanguay Lab 120 Hour Post-fertilization zebrafish Assay for Pericardial Edema (AID 2283640);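 as to AC50: potency for increased incidence of pericardial edema versus DMSO baseline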
Summary of the method: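 Tropical 5D wild-type zebrafish embryos were exposed statically to 120 hpf at 28C, sealed and foil-covered, in 0.64% DMSO final. Pericardial edema was scored present/absent by brightfield microscopy; dead embryos were not scored.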

| SMILES | outcome | AC50 |
| --- | --- | --- |
| CCCCCCCCCCCCCCC | inactive | – |
| Cc1[nH]nc2c1N=C(c1ccccc1Cl)c1cc([N+](=O)[O-])ccc1N2 | inactive | – |
| CCCCCCCCCCCCOS(=O)(=O)O | inactive | – |
| CN(Cc1cnc2nc(N)nc(N)c2n1)c1ccc(C(=O)N[C@@H](CCC(=O)O)C(=O)O)cc1 | inactive | – |
| CN(C)CCOC(c1ccccc1)c1ccccc1 | – | 26.7 µM (active) |
| CS(=O)(=O)c1ccc([C@@H](CC2CCCC2)C(=O)Nc2cnccn2)cc1Cl | inactive | – |
| O=C1NS(=O)(=O)c2ccccc21 | inactive | – |
| CCC(C)c1ccccc1O (centres undefined) | inactive | – |
| CCCCC=O | – | 42.9 µM (active) |
| CCCCC(CC)C(=O)O (centres undefined) | inactive | – |
| OCC(CO)(CBr)CBr | inactive | – |
| N=C(N)c1ccc(OCCCCCOc2ccc(C(=N)N)cc2)cc1 | inactive | – |
| CC(=O)Nc1ccc(O)cc1 | inactive | – |
